“And” between values parts separate entries of the source, which are not always exact repeats. Equal entries are not always repeated. Among all 190,000 compounds or so, about 6,900 (3.6%) were called active. The list comes from a sample in which actives are over-represented; it also holds similar structures and randomly drawn compounds. Values without a mark were called inactive. Cut-off read from the data, not from the text of the source: active = inhibition above about 50%; inactive = the rest.

The test deals with Huntingtin (Homo sapiens) (UniProt P42858). Description: mutant huntingtin-calmodulin interaction inhibitors – biochemical, AlphaScreen, primary screen (AID 1671202).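 Note: 0% = both proteins with DMSO and 100% = one protein alone.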 Conditions: AlphaScreen His-mHTT/GST-CaM binding, luminescence; at 15 µM, stronger effect = higher value.
Sequence of Huntingtin (Homo sapiens) (P42858 whole entry, looked up, stated change not applied): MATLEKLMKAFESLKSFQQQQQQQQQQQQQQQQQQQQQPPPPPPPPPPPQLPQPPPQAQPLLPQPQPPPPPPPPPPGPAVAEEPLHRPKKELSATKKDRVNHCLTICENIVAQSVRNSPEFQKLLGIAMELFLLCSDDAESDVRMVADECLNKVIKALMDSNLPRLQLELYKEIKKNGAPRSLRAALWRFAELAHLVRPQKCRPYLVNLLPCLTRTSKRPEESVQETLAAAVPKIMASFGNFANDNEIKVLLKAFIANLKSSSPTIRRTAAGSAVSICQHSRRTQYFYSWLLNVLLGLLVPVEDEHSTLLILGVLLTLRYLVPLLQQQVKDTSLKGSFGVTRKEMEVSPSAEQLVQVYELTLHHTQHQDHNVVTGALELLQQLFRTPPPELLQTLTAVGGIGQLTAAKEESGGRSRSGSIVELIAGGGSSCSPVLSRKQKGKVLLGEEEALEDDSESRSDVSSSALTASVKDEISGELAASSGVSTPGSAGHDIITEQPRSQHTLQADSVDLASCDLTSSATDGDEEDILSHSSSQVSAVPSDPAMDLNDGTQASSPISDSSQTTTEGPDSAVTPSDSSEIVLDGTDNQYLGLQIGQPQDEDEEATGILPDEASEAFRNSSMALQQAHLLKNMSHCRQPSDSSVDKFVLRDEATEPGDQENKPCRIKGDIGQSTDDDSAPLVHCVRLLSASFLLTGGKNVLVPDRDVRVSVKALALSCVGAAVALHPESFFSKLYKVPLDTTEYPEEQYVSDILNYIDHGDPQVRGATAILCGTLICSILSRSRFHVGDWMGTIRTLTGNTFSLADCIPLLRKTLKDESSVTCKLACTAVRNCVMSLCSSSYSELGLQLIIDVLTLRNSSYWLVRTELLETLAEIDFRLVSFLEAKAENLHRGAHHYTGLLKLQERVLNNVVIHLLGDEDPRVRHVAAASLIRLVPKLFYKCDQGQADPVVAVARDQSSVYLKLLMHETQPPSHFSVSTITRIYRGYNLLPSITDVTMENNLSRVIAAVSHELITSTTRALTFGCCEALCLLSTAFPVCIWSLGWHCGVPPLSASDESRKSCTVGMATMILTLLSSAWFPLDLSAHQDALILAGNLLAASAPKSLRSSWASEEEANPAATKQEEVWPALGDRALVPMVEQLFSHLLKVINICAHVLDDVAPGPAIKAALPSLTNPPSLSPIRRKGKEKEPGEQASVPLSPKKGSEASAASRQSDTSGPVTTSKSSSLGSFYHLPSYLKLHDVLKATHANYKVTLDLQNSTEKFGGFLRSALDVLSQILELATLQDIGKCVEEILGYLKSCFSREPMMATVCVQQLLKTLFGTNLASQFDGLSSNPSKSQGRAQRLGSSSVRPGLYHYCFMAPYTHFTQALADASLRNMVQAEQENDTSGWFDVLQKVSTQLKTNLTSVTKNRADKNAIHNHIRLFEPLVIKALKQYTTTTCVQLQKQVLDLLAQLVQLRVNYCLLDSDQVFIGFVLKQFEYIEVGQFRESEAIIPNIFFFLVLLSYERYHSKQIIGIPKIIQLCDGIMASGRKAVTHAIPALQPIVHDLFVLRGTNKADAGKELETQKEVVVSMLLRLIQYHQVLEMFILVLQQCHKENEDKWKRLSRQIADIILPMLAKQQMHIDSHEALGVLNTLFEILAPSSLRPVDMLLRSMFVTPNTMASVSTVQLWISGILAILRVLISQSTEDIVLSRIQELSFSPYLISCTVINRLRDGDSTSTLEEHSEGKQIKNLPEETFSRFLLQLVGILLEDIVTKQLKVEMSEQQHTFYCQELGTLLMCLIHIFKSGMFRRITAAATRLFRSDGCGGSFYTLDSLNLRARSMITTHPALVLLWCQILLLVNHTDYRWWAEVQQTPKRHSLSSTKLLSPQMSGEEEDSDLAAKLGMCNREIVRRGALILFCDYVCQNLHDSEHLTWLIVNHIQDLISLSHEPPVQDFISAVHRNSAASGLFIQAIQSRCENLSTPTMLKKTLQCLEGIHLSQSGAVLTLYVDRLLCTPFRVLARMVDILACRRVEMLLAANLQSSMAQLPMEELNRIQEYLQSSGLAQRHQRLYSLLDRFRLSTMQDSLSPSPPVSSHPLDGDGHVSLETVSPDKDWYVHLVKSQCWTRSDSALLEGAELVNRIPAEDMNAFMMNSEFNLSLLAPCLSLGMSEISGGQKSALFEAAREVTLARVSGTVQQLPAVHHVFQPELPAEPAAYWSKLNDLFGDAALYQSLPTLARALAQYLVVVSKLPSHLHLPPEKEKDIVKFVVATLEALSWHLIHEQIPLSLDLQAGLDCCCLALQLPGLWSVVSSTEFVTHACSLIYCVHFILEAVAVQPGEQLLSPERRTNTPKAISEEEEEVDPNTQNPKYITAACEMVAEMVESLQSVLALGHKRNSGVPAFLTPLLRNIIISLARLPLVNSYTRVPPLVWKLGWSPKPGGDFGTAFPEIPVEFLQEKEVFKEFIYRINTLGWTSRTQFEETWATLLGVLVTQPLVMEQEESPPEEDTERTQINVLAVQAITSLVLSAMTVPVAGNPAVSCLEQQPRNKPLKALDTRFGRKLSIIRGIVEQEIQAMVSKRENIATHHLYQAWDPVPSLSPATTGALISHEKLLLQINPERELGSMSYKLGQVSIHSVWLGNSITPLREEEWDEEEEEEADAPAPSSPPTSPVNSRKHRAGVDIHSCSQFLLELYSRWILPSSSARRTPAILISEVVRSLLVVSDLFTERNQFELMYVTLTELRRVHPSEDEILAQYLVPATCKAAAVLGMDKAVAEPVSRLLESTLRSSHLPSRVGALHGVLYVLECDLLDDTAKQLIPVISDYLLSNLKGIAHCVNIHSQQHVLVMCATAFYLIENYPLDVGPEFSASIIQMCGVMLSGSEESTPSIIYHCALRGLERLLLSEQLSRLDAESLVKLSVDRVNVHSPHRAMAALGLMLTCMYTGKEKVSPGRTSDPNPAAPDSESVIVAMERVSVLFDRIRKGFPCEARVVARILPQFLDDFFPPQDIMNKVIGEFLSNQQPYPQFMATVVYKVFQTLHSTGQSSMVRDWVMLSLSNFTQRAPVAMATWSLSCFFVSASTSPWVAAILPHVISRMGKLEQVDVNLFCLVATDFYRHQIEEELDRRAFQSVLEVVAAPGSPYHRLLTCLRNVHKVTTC
One may read the inhibition as the change of the read-out against control, counted positive when it falls. Consider `CCOc1ccc(S(=O)(=O)Nc2ccccc2F)c2cccnc12`, for which the inhibition was 4%.
The value for `Cc1ccc([C@H]2C[C@H](O)[C@@H](n3cc(COC(=O)c4ccccc4)nn3)CN2CC2CCCCC2)cc1` was 23.1%; that for `Cc1cccc(NC(=O)c2nc(-c3cccc(F)c3)n3c2CCCCC3)n1` was 43.6%.
Under `O=C(NCc1ccc(F)cc1)c1cccc(N2CCNC(c3ccccc3)C2)n1` (stereo not given) stands 44.2%; under `O=C(c1ccccc1F)N1CCCC(c2ccnc(-c3cccc(F)c3)n2)C1` (stereo not given), 1.2%; under `COc1ccc(CN2CCc3nc(Nc4ccccc4)ncc3C2)c(OC)c1OC`, 47.4%.
The value for `O=C1/C(=C/c2cccs2)CC2CC1C/C(=C\c1cccs1)C2=O` was 31%; that for `COc1ccccc1C(=O)N1CCc2nc(-c3ccc(Cl)cc3)ncc2C1` was 9.54%; that for `CCOCCCNC(=O)C1CCCN(c2nccc(C)n2)C1` (stereo not given) was -8.18%.
Turning to `Cc1cc(C(=O)N2CCOCC2)c2cccc(-c3cccs3)c2n1`, the inhibition was -5.8%.
In the case of `COc1ccc(C2C(C(=O)Nc3ccc(Cl)cc3)=C(C)Nc3nnnn32)cc1` (stereo not given), the inhibition was 23%.
The value for `O=C1C2CC=CCC2C(=O)N1c1ccc(F)c([N+](=O)[O-])c1` (stereo not given) was -1%.
Regarding `O=C(NCc1ccc(Cl)cc1)c1ccc2ncnc(N3CCOCC3)c2c1`, the inhibition was -1.3%.
The value for `COc1cc(CN2CCN(C/C=C/c3ccccc3)CC2)cc(Br)c1O` was 55.5% (active); that for `COc1ccc(-c2cc(C(F)(F)F)n3nc(C(=O)N4CCC(C)CC4)cc3n2)cc1OC` was 4%.
Under `CCOC(=O)N1CCC2(CC1)N=C(c1cc(Cl)ccc1O)CC(c1ccc(C)cc1)N2` (stereo not given) stands 6.77%.
Consider `Cc1oc2c(Cl)c(Cl)c(O)cc2c1[N+](=O)[O-]`, for which the inhibition was 32%.
The value for `COc1cccc(C(=O)N2CCC(c3nnc(C(F)(F)F)o3)CC2)c1OC` was -7.5%.
Take `COc1ccc(C(=O)CSc2nc(N)cc(=O)[nH]2)cc1[N+](=O)[O-]`: the inhibition is 3.7%.
`COc1ccc(CCNC(=O)COc2ccccc2Br)cc1OC`: the inhibition is 1.8% and -8.4%.
Under `Cc1ccccc1CNC(=O)CCC1CCCN(C(=O)Nc2ccccc2F)C1` (stereo not given) stands -0.96%; under `NCCN1C(=O)c2[nH]nc(-c3ccccc3)c2C1c1ccccc1` (stereo not given), 9%; under `Fc1ccc(CSc2nnnn2-c2ccc3c(c2)OCO3)cc1`, -29%.
Under `C=CCc1ccc(OCC(=O)NCCC2=CCCCC2)c(OC)c1` stands -16%; under `Cc1cccc(-c2cc(C3CCN(S(=O)(=O)c4ccc(C#N)cc4)CC3)[nH]n2)c1`, 9.71%; under `O=C(Cc1cccs1)Nc1nnc(C2CC(=O)N(c3ccc(Cl)cc3)C2)o1` (stereo not given), 95.7% (active).
Regarding `COc1ccc(Nc2nc(Cl)nc(NCCN3CCOCC3)n2)c(OC)c1`, the inhibition was 4%.
Under `N#Cc1ccc(C(=O)NCc2[nH]nc3ccccc23)cc1` stands 64.3% (active).
Under `Cc1nn(-c2ccccc2)c(Cl)c1C(=O)N1CCOCC1` stands 1%; under `COc1ccccc1/C=C/CN1CCN(C)CC1`, -4.8%.
Under `Cc1ccc2nc(NCc3ccccc3)c(C=Nc3ccccc3)c(=O)n2c1` stands 6%; under `O=C(c1ccc2c(c1)OCO2)N1CCOCC1`, 1%.
Take `CCCCCCN1C[C@H](O)[C@@H](n2cc(C3CC3)nn2)C[C@@H]1c1ccc(Cl)cc1`: the inhibition is 72.7% (active).
The value for `Cn1c(C(=O)NCc2ccco2)cc2c1CCN(Cc1ccc(F)cc1)C2` was 40.4%.
The value for `O=C(NCCC1=CCCCC1)C1CCCN(Cc2nc(-c3ccncc3)no2)C1` (stereo not given) was -3.8%.
Under `Cc1ccccc1C1=N/C(=C\c2ccc(Br)cc2)C(=O)O1` stands -1%; under `Cc1ccc(C)c(C2CC(c3ccccc3Cl)=NN2C(=O)CN2CCOCC2)c1` (stereo not given), 79.4% (active); under `COc1cccc(NC(=O)C2(c3ccccc3)CCOCC2)c1`, 1.7%.
Consider `COc1ccc(NC(=O)C2CC(=O)N(c3ccc4oc(C)nc4c3)C2)cc1` (stereo not given), for which the inhibition was 2.03%.
The value for `COc1cc(N2CN=c3s/c(=C\c4ccc([N+](=O)[O-])cc4)c(=O)n3C2)cc(OC)c1OC` was 49%; that for `Cc1ccc(NC(=O)CSc2cccc3cccnc23)c(C)c1` was 86% (active); that for `COc1ccc(C(=O)COc2ccc3c(c2)OC(=Cc2cc(OC)c(OC)c(OC)c2)C3=O)cc1` was 2.6%.
With `Cc1ccccc1NC(=O)N1CCC(c2cc(N)on2)CC1`, the inhibition is -11.4%.
Under `O=C(Nc1c(F)cccc1F)N1CCc2[nH]cnc2C1c1ccncc1` (stereo not given) stands -5.1%; under `COc1cccc2cc(C(=O)NCCn3ccnc3C)oc12`, -8.3%.
The value for `N#CC1=C2C=CC(O)=CC2OC=C1N` (stereo not given) was 55.1% (active); that for `Cc1ccnc(NC(=O)c2c(O)c3cccc4c3n(c2=O)CCC4)c1` was 4%; that for `COc1ccc(C)cc1NC(=O)N1CCc2c(c(COCc3ccccc3F)nn2C)C1` was 33.8%.
Under `Clc1ccc(-c2csc(Nc3ncccn3)n2)cc1` stands -1%.
Regarding `Cc1sc2ncnc(N3CCN(c4ccccn4)CC3)c2c1-c1ccc(F)cc1`, the inhibition is 0.3%.
Under `CN(C)CCn1c2c(c(SCC(=O)Nc3ccccc3C(F)(F)F)nc1=O)CCC2` stands 0%.
Under `COc1cc2c(-c3ccccc3)c(C)oc2cc1CN1CCN(c2ncccn2)CC1` stands 62.2% (active).
As for `Cc1ccc(-c2csc(/C(C#N)=C/c3ccc([N+](=O)[O-])cc3)n2)cc1`, the inhibition was 12.1%.
Under `O=C(c1ccc(C(F)(F)F)s1)N1CCc2c(nc3cc(-c4ccccc4)[nH]n3c2=O)C1` stands 42.1%.
Under `Cc1ccc(C2=NC3(CCCCC3)N(CC(=O)Nc3cccc(C)c3)C2=O)cc1` stands 0.12%.
In the case of `COCCCN1COc2ccc3c(=O)c(Oc4ccc(OC)cc4)coc3c2C1`, the inhibition is -5.5% and 3.6%.
For `CCC(Sc1nc2n[nH]c(C)c2c(=N)n1-c1ccc(OC)cc1)C(=O)Nc1ccccc1OC` (stereo not given), the inhibition is 30%.
Under `COc1ccccc1NC(=O)Nc1nc(CC(=O)N2CCc3ccccc32)cs1` stands 14.7%.
Under `Cc1ccc(C(=O)Nc2cc(-c3ccccn3)no2)cc1` stands 1.2%; under `Cc1cc(Br)ccc1NC(=O)C(NS(=O)(=O)c1cccs1)C(C)C` (stereo not given), -6%.
Take `Cc1c(NC(=O)c2c([N+](=O)[O-])cnn2C)c(=O)n(-c2ccccc2)n1C`: the inhibition was -3%.
As for `CCN(CC)C(=O)CSc1nnc(NC(C)=O)s1`, the inhibition is -5.1%.
Consider `Cc1ccc(-c2nc3s/c(=C\c4ccccc4)c(=O)n3n2)cc1`, for which the inhibition was 7%.
The value for `CN1CCN(C(=O)c2cc3c(=O)n(C)ccc3n2C)CC1` was -9.9%.
Take `CCOC(=O)CCNC(=O)N1CCn2cccc2C1c1ccc(Cl)cc1` (stereo not given): the inhibition is 82.4% (active).
Under `COc1nccnc1N1CCC(N(C)C(=O)c2ccoc2)C1` (stereo not given) stands 1.67%; under `COc1cc(/C=C2\C(C)=C(C#N)c3nc(N)c(C#N)c(C)c32)ccc1O`, 60% (active).
Consider `CCc1nc2c(NC(=O)Nc3cccc(C)c3)cccn2n1`, for which the inhibition is -3.6%.
On to `COc1c(S(=O)(=O)Nc2ccc(CC(=O)O)cc2)ccc(Cl)c1Cl`, for which the inhibition was -3%.
Under `CCSc1nc2ccccc2c(=O)n1C` stands -11.7%.
Under `CC(C)(C)C1=CC(=Nc2ccccc2N)C=C(C(C)(C)C)C1O` (stereo not given) stands 97% (active).
Under `Cc1cc2c(N3CCCC(C(=O)Nc4cccc(F)c4)C3)nccc2s1` (stereo not given) stands -8.41%; under `O=C(Nc1ccc(NC(=O)c2ccc([N+](=O)[O-])cc2Cl)cc1)c1ccco1`, -2.2%; under `CN1CCC(CCNC(=O)c2ccc3[nH]c4c(c3c2)CN(C(=O)C2CCC2)CC4)CC1`, 4.82%.
Turning to `COc1cc2c(cc1OC)C(COc1ccc(F)cc1)N(C(=O)c1ccccc1F)CC2` (stereo not given), the inhibition was 67% (active).
Turning to `CC(NC(=O)COc1ncccn1)c1ccccc1` (stereo not given), the inhibition was -13.9%.
Under `COc1ccc(CCCN)cc1OC` stands -2.8%; under `CCOc1ccc(CC(=O)N2CCCC3(C2)Nc2cccnc2NC3=NC2CCCC2)cc1` (stereo not given), 11.4%; under `COc1ccc(C2=NN3COc4ccc(Cl)cc4C3C2)cc1` (stereo not given), 27%.
Consider `CCN(CCCNC(=O)C1CC(=O)N(C2CCCCCCC2)C1)c1cccc(C)c1` (stereo not given), for which the inhibition is 53% (active).
Turning to `COc1cc(OC)c(OC)cc1C=Nc1ccccc1C(=O)O`, the inhibition was 5.4%.
Under `Cc1c(O)ccc(-c2[nH]ncc2Oc2ccccc2)c1O` stands 54.4% (active) and 53% (active); under `COc1ccc([C@H]2C[C@@H](n3cc(COC(=O)c4ccccc4)nn3)[C@H](O)CN2C(=O)c2cccs2)cc1`, 23.6%; under `O=C(Nc1c2c(nn1-c1ccc(Cl)cc1)CSC2)c1ccc(F)cc1`, 21%.
Under `O=C(C1CCCC1)N1CCN(Cc2noc(-c3cccc4ccccc34)n2)CC1` stands 19.3%; under `Cc1nc2c(c(NCC3CCCO3)n1)CCC2` (stereo not given), -7.6%; under `O=C(CN1C(=O)C(c2ccccc2)=NC12CCCCC2)Nc1ccc(Cl)cc1`, 50.9% (active).
As to `COc1ccc(OC)c(C=C2Oc3c(ccc(O)c3CN3CCCCC3C)C2=O)c1` (stereo not given), the inhibition is -1.3%.
Under `O=C1CSC(c2ccccc2[N+](=O)[O-])N1c1ccc(Br)cc1` (stereo not given) stands 28%; under `Cc1ccccc1-n1ccn(CC(=O)NCc2ccco2)c(=O)c1=O`, 1%.

These data come from PubChem BioAssay AID1671202 (University of Kansas High Throughput Screening Laboratory, 2021).
